TDP1 cell noCPT: qHTS for Inhibitors of human tyrosyl-DNA phosphodiesterase 1 (TDP1): qHTS in cells in absence of CPT. DT40 Tdp1-/- hTDP1 cells, no CPT, ATP luminescence, 48 h. Potency, µM (top dose mostly 46.2 µM), without a hit: top-dose activity change, negative = growth inhibition, hits mostly inhibitors. 15% of 420,000 active; note: potency is the fitted concentration of half-maximal effect; nearly all actives have a fitted effect of over 55% in size
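Camptothecin absent (DMSO only). Human TDP1-complemented DT40 knockout cells, 400 cells/well, 37 °C for minimum 48 hr; ATP measured via CellTiter-Glo, 30 min dark incubation, luminescence.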
VP16 counter: VP16 counterscreen qHTS for inhibitors of ROR gamma transcriptional activity | Potency, µM (titrated, usually from 53.6 µM), without a hit: top-dose activity, negative = inhibition, actives largely listed as inhibitors | 3.5% of 310,000 active | Drosophila S2 Gal4-VP16 UAS-luciferase, luminescence, 20 h;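 note: Gal4-VP16 expression switched on by copper sulfate through the metallothionein promoter; potency is the fitted concentration of half-maximal effect; nearly all actives have a fitted effect of over 50% in size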
ELG1 repair inh: qHTS screen for small molecules that inhibit ELG1-dependent DNA repair in human embryonic kidney (HEK293T) cells expressing luciferase-tagged ELG1; HEK293T ELG1-luciferase reporter, luminescence, 16 h; DNA damage induced by 5-fluorouridine; Potency, µM (series often up to 46.1 µM), without a hit: at the top dose activity change, negative = inhibition, most hits filed as inhibitors; 2.3% of 330,000 active; AID 504467, 2011; note: potency is the fitted concentration of half-maximal effect; nearly all actives have a fitted effect of over 55% in size
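Cells (2,000 per well) received 5-fluorouridine plus test compound or DMSO and were incubated 16 hr at 37 °C, 5% CO2. Luciferase activity was read by luminescence 30 min after ONE-Glo addition; signal suppression marked inhibition of damage-induced ELG1 function.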
IL-1B inflam inh: qHTS for Inhibitors of Inflammasome Signaling: IL-1-beta AlphaLISA Primary Screen; THP-1 LPS/ATP IL-1B secretion, AlphaLISA, 16 h; active compounds read low; activity change, % at 57.5 µM; 4.7% of 360,000 active; AID 743279, 2014; in the data active = activity change below about -50%; inconclusive = mostly about -30% to -49%
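Secreted IL-1B measured by AlphaLISA bead assay after 16 h compound exposure of THP-1 cells; compounds (final up to 57.5 uM) added 1 h before LPS (250 ng/mL) and ATP (1.25 mM) stimulation; lower signal means less secretion.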
RORgamma inh: qHTS for inhibitors of ROR gamma transcriptional activity; 5.4% of 310,000 active; Drosophila S2 Gal4-RORgamma UAS-luciferase reporter, 20 h; AID 2551, 2010; Potency, µM (doses to about 53.6 µM), without a hit: at the highest dose activity change, negative = inhibition, usual class: inhibitors; Nuclear receptor ROR-gamma (Mus musculus), P51450; note: potency is the fitted concentration of half-maximal effect; nearly all actives have a fitted effect of over 60% in size
Target sequence (P51450 whole entry, looked up, the tested form may be a part): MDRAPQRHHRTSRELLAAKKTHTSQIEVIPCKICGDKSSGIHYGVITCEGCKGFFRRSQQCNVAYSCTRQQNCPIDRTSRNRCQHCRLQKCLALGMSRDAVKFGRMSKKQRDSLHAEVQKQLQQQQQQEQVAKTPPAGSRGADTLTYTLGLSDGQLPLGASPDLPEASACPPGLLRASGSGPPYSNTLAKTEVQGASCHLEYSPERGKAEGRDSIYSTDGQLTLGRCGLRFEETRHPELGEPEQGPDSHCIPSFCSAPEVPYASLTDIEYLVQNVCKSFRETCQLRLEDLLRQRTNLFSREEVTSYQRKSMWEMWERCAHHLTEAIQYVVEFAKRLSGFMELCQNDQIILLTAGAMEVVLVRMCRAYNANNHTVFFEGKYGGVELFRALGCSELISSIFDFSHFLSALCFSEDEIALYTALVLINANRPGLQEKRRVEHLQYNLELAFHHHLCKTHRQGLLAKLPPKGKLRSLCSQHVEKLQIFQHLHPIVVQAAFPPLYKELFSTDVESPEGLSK
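Schneider cells (Drosophila), stable Gal4 DBD–ROR gamma + UAS-luc; 1 hr cmpd preincubation; Cu2+ induction 700 uM final; 20 hr ambient; luminescence.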
TDP1 cell CPT: qHTS for Inhibitors of human tyrosyl-DNA phosphodiesterase 1 (TDP1): qHTS in cells in presence of CPT. chicken DT40 Tdp1-/-;hTDP1 cells + 20 nM CPT, ATP luminescence, 48 h. Potency, µM (highest dose often 46.2 µM), inactives show at the top dose activity change, negative = growth inhibition, usual class: inhibitors. 12% of 420,000 active; note: potency is the fitted concentration of half-maximal effect; nearly all actives have a fitted effect of over 55% in size
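Cell growth measured by CellTiter-Glo luminescence after a minimum 48 h, 37 C compound exposure with 20 nM CPT in Tdp1-knockout DT40 cells stably expressing hTDP1, seeded 400/well; qHTS titration format.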
* = called active by the depositor. Compounds with a hit are over-represented: about 21% of the library has one in this group of screens. Unless noted, calls come from the whole dose curve; as a rule, active = well fitted curve in the direction sought with a large enough effect; inconclusive = small, poorly fitted or top-dose-only effect, or another doubt; inactive = no such curve, though single readings can be large; an effect the other way counts as inactive or inconclusive. % is set by controls: 0 for no effect and ±100 for the full control effect.

`O=C1N(Cc2ccccc2)c2ccccc2C12OCCO2` gave TDP1 cell noCPT -24%, VP16 counter -1%, ELG1 repair inh -4%, IL-1B inflam inh 18, RORgamma inh 16% and TDP1 cell CPT -1%.
COc1ccc(S(=O)(=O)Nc2ccccc2C(=O)N2CCCCC2)cc1C was read as TDP1 cell noCPT -3%, VP16 counter -7%, ELG1 repair inh 0%, IL-1B inflam inh -12, RORgamma inh 5% and TDP1 cell CPT -11%.
CNc1nc(-c2ccc3c(c2)CCN3C(=O)c2ccccc2C)cs1 was read as TDP1 cell noCPT 16µM*, VP16 counter -3%, ELG1 repair inh inconclusive, IL-1B inflam inh -10, RORgamma inh -36% and TDP1 cell CPT inconclusive.
`Cc1ccc(SC(C)C(=O)Nc2ccc(S(=O)(=O)N3CCOCC3)cc2)cc1` (configuration not stated) gave TDP1 cell noCPT 16µM*, VP16 counter -14%, ELG1 repair inh 2%, IL-1B inflam inh 1, RORgamma inh -5% and TDP1 cell CPT inconclusive.
Screening O=C(CCS(=O)(=O)Cc1ccccc1)N1CCc2ccccc2C1 returned TDP1 cell noCPT -12%, VP16 counter 16%, ELG1 repair inh 0%, IL-1B inflam inh 54, RORgamma inh 22% and TDP1 cell CPT inconclusive.
CCN(CC)S(=O)(=O)c1cccc(C(=O)NC(C)C(c2cccs2)N2CCCC2)c1 (configuration not stated) was read as TDP1 cell noCPT inconclusive, VP16 counter 5%, ELG1 repair inh 14%, IL-1B inflam inh 0, RORgamma inh 18% and TDP1 cell CPT inconclusive.
O=C1CCCC2=C1C(c1ccc(O)c(Br)c1)C1=C(CCCC1=O)N2c1ccccc1 was read as TDP1 cell noCPT 23µM*, VP16 counter -12%, ELG1 repair inh -2%, IL-1B inflam inh -8, RORgamma inh 4% and TDP1 cell CPT inconclusive.
COc1ccc(-c2nc3ccccc3s2)cc1 was read as TDP1 cell noCPT -26%, VP16 counter inconclusive, ELG1 repair inh inconclusive, IL-1B inflam inh 34, RORgamma inh 8.9µM* and TDP1 cell CPT -17%.
O=C(C1CC1)N1CCc2cc(S(=O)(=O)N3CCCc4ccccc43)ccc21 was read as TDP1 cell noCPT 15µM*, VP16 counter -6%, ELG1 repair inh -9%, IL-1B inflam inh 4, RORgamma inh 19% and TDP1 cell CPT inconclusive.
`CCCCN(C(=O)CCSc1ccc(F)cc1)c1c(N)n(Cc2ccccc2)c(=O)[nH]c1=O` gave TDP1 cell noCPT -3%, ELG1 repair inh 7%, IL-1B inflam inh -11 and TDP1 cell CPT 2%.
`CCCCCCCn1c(NC(=O)CC)nc2ccccc21` gave TDP1 cell noCPT 21µM*, VP16 counter 0.63µM*, ELG1 repair inh inconclusive, RORgamma inh 0.089µM* and TDP1 cell CPT inconclusive.
For Cc1nc2ccc(NC(=O)c3ccco3)cc2s1 the results were TDP1 cell noCPT -3%, VP16 counter 11%, ELG1 repair inh inconclusive, IL-1B inflam inh -9, RORgamma inh 19% and TDP1 cell CPT 3%.
`CCOC(=O)c1nnc(-c2ccccc2)nc1Oc1ccccc1Cl` gave TDP1 cell noCPT inconclusive, VP16 counter 5µM*, ELG1 repair inh -7%, IL-1B inflam inh -15, RORgamma inh 4.5µM* and TDP1 cell CPT -27%.
`COc1ccccc1CNc1ccnc(-c2ccc3c(c2)OCO3)n1` gave TDP1 cell noCPT inconclusive, VP16 counter -25%, RORgamma inh inconclusive and TDP1 cell CPT inconclusive.
`CCN(CC)CCN(C(=O)C1=COCCO1)c1nc2cc(C)cc(C)c2s1` gave TDP1 cell noCPT inconclusive, VP16 counter -19%, ELG1 repair inh -14%, IL-1B inflam inh 0, RORgamma inh -18% and TDP1 cell CPT inconclusive.
Cc1cc(C(=O)CSc2nn3c(=O)c(C(C)(C)C)nnc3s2)c(C)n1-c1ccc(F)cc1 was read as TDP1 cell noCPT inconclusive, VP16 counter 2%, ELG1 repair inh -22%, IL-1B inflam inh 8, RORgamma inh inconclusive and TDP1 cell CPT 16µM*.
`CCCc1nnc(SCC(=O)NC2CCCC2)n1CCOC` gave TDP1 cell noCPT 1%, VP16 counter -9%, ELG1 repair inh -5%, IL-1B inflam inh 17, RORgamma inh -1% and TDP1 cell CPT 1%.
`COc1ccc(-n2ncc3c(N4CCN(c5cccc(C)c5C)CC4)ncnc32)cc1` gave TDP1 cell noCPT -29%, VP16 counter -1%, ELG1 repair inh 13%, IL-1B inflam inh 9, RORgamma inh -19% and TDP1 cell CPT -20%.
Screening CCOc1ccc(CCNC(c2cccc(Cl)c2)c2nnc(-c3ccccc3)o2)cc1OCC (configuration not stated) returned TDP1 cell noCPT 26µM* and TDP1 cell CPT 16µM*.
CC12CC3CC(C)(C1)CC(C(=O)NC1=NCCS1)(C3)C2 was read as TDP1 cell noCPT -23%, VP16 counter 7.9µM*, ELG1 repair inh -9%, IL-1B inflam inh 0, RORgamma inh 2.8µM* and TDP1 cell CPT -2%.
CN(CCc1cn[nH]c1)Cc1nc(Cc2ccccc2)no1 was read as TDP1 cell noCPT 9%, VP16 counter inconclusive, ELG1 repair inh inconclusive, IL-1B inflam inh -54*, RORgamma inh inconclusive and TDP1 cell CPT 14%.
`O=C(CSc1nc2c(oc3ccccc32)c(=O)n1Cc1ccco1)Nc1ccccc1` gave TDP1 cell noCPT -19% and TDP1 cell CPT -14%.
`CC1(c2ccccc2)CC(C)(C)N2C(=O)/C(=C3\SC(=S)NC3=O)c3cccc1c32` (configuration not stated) gave TDP1 cell noCPT 15µM*, VP16 counter -6%, ELG1 repair inh -20%, IL-1B inflam inh 22, RORgamma inh -19% and TDP1 cell CPT 23µM*.

Screening data: PubChem BioAssay, National Center for Advancing Translational Sciences (NCATS)
